From PubChem BioAssay (Tox21) come the findings set out here.

“And” between values parts separate entries of the source, which are not always exact repeats. Equal values may be shown once. Inconclusive results are not listed. Unmarked numbers belong to inactive results. The source made the active and inactive calls. The call rests on the fitted dose curve; in most records, active means well fitted cell-killing curve with a large enough effect in the repeat runs; inconclusive means weak or mixed curves, or effect the other way; inactive means no such curve, though single readings can be large or run the other way.
On the % scale 0 is the no-effect control and ±100 the full control effect; potency means the concentration at half of the fitted maximal effect.

A short description of one experiment: qHTS assay for identifying genotoxic compounds that show differential cytotoxicity against isogenic chicken DT40 cell lines with known DNA damage response pathways - wild type cell line (AID 743012). Further: nearly all actives have a fitted effect of over 60% in size. The conditions noted are these: DT40 wild type chicken cells viability, CellTiter-Glo, 40 h; series mostly up to 68.4 µM; activity change, negative = cytotoxicity: at the top concentration. In a few lines: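 Cytotoxicity in repair-proficient parental chicken DT40 cells serves as the comparator for Rad54/Ku70- and Rev3-deficient lines. Cells were exposed to compounds for 40 h at 37 C/5% CO2, and ATP-based luminescence (CellTiter-Glo) measured viability.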
(In general: Quantitative high-throughput screening tests each substance at several concentrations.)
Regarding `CSC(=O)c1c(C(F)F)nc(C(F)(F)F)c(C(=O)SC)c1CC(C)C`, the Potency was 34.2 µM (active).
As for `CCOP(=O)(OCC)Oc1cc(C)nc(C(C)C)n1`, the “activity change, negative = cytotoxicity” value was 11.2% [at 95 µM].
`CCOP(=O)(Sc1ccccc1)Sc1ccccc1`: the Potency is 24.3 µM (active).
Consider `CCC1COC(Cn2cncn2)(c2ccc(Cl)cc2Cl)O1` (stereo not given), for which the Potency is 15.4 µM (active).
Regarding `Clc1ccc(C(Cl)(Cl)Cl)cc1Cl`, the “activity change, negative = cytotoxicity” value was -1.3%.
With `Nc1nc(N)nc(Cl)n1`, the “activity change, negative = cytotoxicity” value was 21%.
Take `ClCBr`: the “activity change, negative = cytotoxicity” value is 12.1% [at 95 µM].
With `CC(Cc1ccc2c(c1)OCO2)NO` (stereo not given), the “activity change, negative = cytotoxicity” value is -9.69% [at 95 µM].
Turning to `C[N+]1(C)[C@@H]2CC[C@H]1CC(OC(=O)C(CO)c1ccccc1)C2` (stereo not given in full), the “activity change, negative = cytotoxicity” value is -0.809%.
On to `CCOP(=S)(NC(C)C)Oc1ccccc1C(=O)OC(C)C` (stereo not given), for which the Potency is 15.4 µM (active).
Turning to `O=S1(=O)OCC2C(CO1)C1(Cl)C(Cl)=C(Cl)C2(Cl)C1(Cl)Cl` (stereo not given), the Potency was 24.3 µM (active).
Regarding `O=C(O)CCCCCCNC1c2ccccc2CCc2ccccc21`, the “activity change, negative = cytotoxicity” value was 7.48%.
For the compound `Cc1cnc2c(C(=O)O)c(Cl)ccc2c1`, the “activity change, negative = cytotoxicity” value was 18.2%.
On to `C#CCO`, for which the “activity change, negative = cytotoxicity” value is -1.87%.
`CCCCCCCc1ccc(O)cc1`: the Potency is 21.7 µM (active).
On to `S=C=NCCc1ccccc1`, for which the “activity change, negative = cytotoxicity” value was -0.635%.
Turning to `CC1=C2C[C@H]3[C@@H](CC=C4C[C@@H](O)CC[C@@]43C)[C@@H]2CC[C@]12O[C@@H]1C[C@H](C)CN[C@H]1[C@H]2C`, the Potency is 29.8 µM (active).
In the case of `FC(F)C(F)(F)OCC(Cn1cncn1)c1ccc(Cl)cc1Cl` (stereo not given), the Potency was 3.05 µM (active).
Turning to `CCCCN(CCCC)C(=S)[S-].CCCCN(CCCC)C(=S)[S-].[Ni+2]`, the “activity change, negative = cytotoxicity” value was 4.22%.
Turning to `COC(=O)/C=C(\C)OP(=O)(OC)OC`, the “activity change, negative = cytotoxicity” value is -15.5%.
On to `CCN(CC)Cc1nccn1-c1ccc([N+](=O)[O-])cc1C(=O)c1ccccc1Cl`, for which the Potency is 29.8 µM (active).
The same measure, in the same setting: the figure for `Nc1ccc(N=Nc2ccccc2)cc1` is 61.1 µM (active).
As to `Clc1ccc(C(c2ccc(Cl)cc2)C(Cl)Cl)cc1`, the Potency was 39.2 µM (active) and 19.3 µM (active).
For the compound `CN(C)C(=S)SSC(=S)N(C)C`, the Potency was 47.3 nM (active) and 240 nM (active) and 24.3 nM (active).
Turning to `Oc1ccc2[nH]cc(CCCCN3CC=C(c4ccccc4)CC3)c2c1`, the Potency is 5.96 µM (active).
`CCOP(=S)(OCC)Oc1cc(C)nc(N(CC)CC)n1`: the Potency was 27.3 µM (active).
With `C=CCOC(=O)c1ccccc1N`, the “activity change, negative = cytotoxicity” value was 1.2% [at 95 µM].
As to `CC1(C)[C@H](/C=C2\CCSC2=O)[C@@H]1C(=O)OCc1coc(Cc2ccccc2)c1`, the Potency is 6.86 µM (active).
Consider `Nc1ccccc1-c1ccccc1`, for which the “activity change, negative = cytotoxicity” value is 19.4%.

Another experiment is described as follows: qHTS assay for identifying genotoxic compounds that show differential cytotoxicity against isogenic chicken DT40 cell lines with known DNA damage response pathways - Rev3 mutant cell line (AID 743014). Further: nearly all actives have a fitted effect of over 55% in size. The settings on record: chicken DT40 Rev3-/- viability, CellTiter-Glo, 40 h; series mostly up to 68.4 µM; activity, negative = cytotoxicity: at the top concentration.
As to `CSC(=O)c1c(C(F)F)nc(C(F)(F)F)c(C(=O)SC)c1CC(C)C`, the Potency was 27.1 µM (active).
In the case of `CCOP(=O)(OCC)Oc1cc(C)nc(C(C)C)n1`, the “activity, negative = cytotoxicity” value is 6.01% [at 95 µM].
For `CCOP(=O)(Sc1ccccc1)Sc1ccccc1`, the “activity, negative = cytotoxicity” value is -4.41%.
With `CCC1COC(Cn2cncn2)(c2ccc(Cl)cc2Cl)O1` (stereo not given), the Potency was 9.69 µM (active).
As to `Clc1ccc(C(Cl)(Cl)Cl)cc1Cl`, the “activity, negative = cytotoxicity” value is -13.4%.
As to `Nc1nc(N)nc(Cl)n1`, the “activity, negative = cytotoxicity” value is 3.69%.
With `ClCBr`, the “activity, negative = cytotoxicity” value is 6.35% [at 95 µM].
Same read-out and setting: the figure for `CC(Cc1ccc2c(c1)OCO2)NO` (stereo not given) is -10.2% [at 95 µM].
Take `C[N+]1(C)[C@@H]2CC[C@H]1CC(OC(=O)C(CO)c1ccccc1)C2` (stereo not given in full): the Potency result was “inactive”.
Turning to `CCOP(=S)(NC(C)C)Oc1ccccc1C(=O)OC(C)C` (stereo not given), the Potency was 13.7 µM (active).
With `O=S1(=O)OCC2C(CO1)C1(Cl)C(Cl)=C(Cl)C2(Cl)C1(Cl)Cl` (stereo not given), the Potency was 10.9 µM (active).
For the compound `O=C(O)CCCCCCNC1c2ccccc2CCc2ccccc21`, the “activity, negative = cytotoxicity” value is -1.29%.
Take `Cc1cnc2c(C(=O)O)c(Cl)ccc2c1`: the “activity, negative = cytotoxicity” value was -3.86%.
Regarding `C#CCO`, the “activity, negative = cytotoxicity” value is 0.0551%.
With `CCCCCCCc1ccc(O)cc1`, the Potency is 19.3 µM (active).
On the same count and under the same terms, the figure for `CC1=C2C[C@H]3[C@@H](CC=C4C[C@@H](O)CC[C@@]43C)[C@@H]2CC[C@]12O[C@@H]1C[C@H](C)CN[C@H]1[C@H]2C` is 8.41 µM (active); for `FC(F)C(F)(F)OCC(Cn1cncn1)c1ccc(Cl)cc1Cl` (stereo not given) it is 4.83 µM (active).
As to `CCCCN(CCCC)C(=S)[S-].CCCCN(CCCC)C(=S)[S-].[Ni+2]`, the “activity, negative = cytotoxicity” value was 2.11%.
For the compound `COC(=O)/C=C(\C)OP(=O)(OC)OC`, the Potency was 24.3 µM (active).
As for `CCN(CC)Cc1nccn1-c1ccc([N+](=O)[O-])cc1C(=O)c1ccccc1Cl`, the Potency was 29.8 µM (active).
For the compound `Nc1ccc(N=Nc2ccccc2)cc1`, the Potency was 61.1 µM (active).
On to `Clc1ccc(C(c2ccc(Cl)cc2)C(Cl)Cl)cc1`, for which the Potency is 17.5 µM (active) and 3.86 µM (active).
For `Oc1cc(Cl)cc(Cl)c1`, the Potency was 61.8 µM (active).
Regarding `CCN(CC)CCc1c[nH]c2ccccc12`, the “activity, negative = cytotoxicity” value is -22.1% [at 95 µM].
In the case of `c1ccc(Nc2ccc(Nc3ccccc3)cc2)cc1`, the Potency was 21.6 µM (active).
For the compound `CN(C)C(=S)SSC(=S)N(C)C`, the Potency was 106 nM (active) and 107 nM (active) and 19.3 nM (active).
`Oc1ccc2[nH]cc(CCCCN3CC=C(c4ccccc4)CC3)c2c1`: the Potency was 5.96 µM (active).
For the compound `CCOP(=S)(OCC)Oc1cc(C)nc(N(CC)CC)n1`, the Potency was 27.3 µM (active).
Regarding `C=CCOC(=O)c1ccccc1N`, the “activity, negative = cytotoxicity” value is -0.879% [at 95 µM].
On to `CC1(C)[C@H](/C=C2\CCSC2=O)[C@@H]1C(=O)OCc1coc(Cc2ccccc2)c1`, for which the Potency is 5.45 µM (active).
Turning to `Nc1ccccc1-c1ccccc1`, the “activity, negative = cytotoxicity” value is 3.39%.
